# In the library only some 19% were active in any assay of this set; here they are far more common.
# ELG1 repair inh = qHTS screen for small molecules that inhibit ELG1-dependent DNA repair in human embryonic kidney (HEK293T) cells expressing luciferase-tagged ELG1 | actives 2.3% (n = 330,000) | Potency, µM (doses to about 46.1 µM), usual class: inhibitors | HEK293T ELG1-luciferase reporter, luminescence, 16 h; DNA damage induced by 5-fluorouridine; also: nearly all actives have a fitted effect of over 55% in size
#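 Luminescence from the luciferase reporter, measured 30 min after ONE-Glo reagent at room temperature, was the read-out. Beforehand, 2,000 cells per well were exposed for 16 hr at 37 °C to 5-fluorouridine together with compound or vehicle.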
# HT1080NT lethal = qHTS for induction of synthetic lethality in tumor cells producing 2HG: qHTS for the HT-1080-NT fibrosarcoma cell line. HT-1080-NT fibrosarcoma viability, CellTiter-Glo ATP luminescence, 48 h. Potency, µM (doses to about 46.1 µM), most hits filed as cytotoxic. actives 1.6% (n = 360,000). AID 686970, 2013;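 also: NT is the 2HG producing partner of a matched IDH1 knockdown line; nearly all actives have a fitted effect of over 55% in size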
#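 Read-out is CellTiter-Glo luminescence after 10 minutes at room temperature, following 48 hours' compound treatment of HT-1080-NT cells (750 cells/well, RPMI, 5% FBS, 37 degrees C).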
# HT1080 IDH1KD tx = qHTS for induction of synthetic lethality in tumor cells producing 2HG: qHTS for the HT-1080-IDH1KD cell line. HT-1080 IDH1 knockdown viability, ATP luminescence, 48 h. Potency, µM (titrated, usually from 46.1 µM), usual class: cytotoxic. actives 2% (n = 360,000)
#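 Assay cells: HT-1080 with IDH1 knockdown, 750 per well, RPMI/5% FBS. Exposure: 48 h at 37 °C following 2 h pre-incubation. Read: CellTiter-Glo luminescence; fitted concentration-response, curve class assigned.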
# DT40 TDP1 no CPT = qHTS for Inhibitors of human tyrosyl-DNA phosphodiesterase 1 (TDP1): qHTS in cells in absence of CPT. actives 15% (n = 420,000). DT40 Tdp1-/- hTDP1 cells, no CPT, ATP luminescence, 48 h. Potency, µM (titrated, usually from 46.2 µM), actives largely listed as inhibitors; also: nearly all actives have a fitted effect of over 55% in size
#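 Growth of hTDP1-complemented DT40 Tdp1-knockout cells is measured by ATP luminescence after at least 48 hr compound exposure at 37 °C, with DMSO substituting for the 20 nM CPT used in the parallel screen.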
# TDP1 cell CPT = qHTS for Inhibitors of human tyrosyl-DNA phosphodiesterase 1 (TDP1): qHTS in cells in presence of CPT. chicken DT40 Tdp1-/-;hTDP1 cells + 20 nM CPT, ATP luminescence, 48 h. Potency, µM (titrated, usually from 46.2 µM), most hits filed as inhibitors. actives 12% (n = 420,000); also: nearly all actives have a fitted effect of over 55% in size
#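 Chicken DT40 Tdp1-/- cells complemented with human TDP1, 400 cells/well, exposed to compounds plus 20 nM camptothecin for at least 48 h at 37 C; viability read as ATP content by CellTiter-Glo luminescence.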
# IL-1B inflam inh = qHTS for Inhibitors of Inflammasome Signaling: IL-1-beta AlphaLISA Primary Screen. THP-1 LPS/ATP IL-1B secretion, AlphaLISA, 16 h; hits give low values. activity change, % at 57.5 µM. actives 4.7% (n = 360,000); in the data active = activity change below about -50%; inconclusive = mostly about -30% to -49%
#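 THP-1 cells pretreated 1 hr with compounds (up to 57.5 uM final), then stimulated with LPS (250 ng/mL final) plus ATP (1.25 mM final); secreted IL-1B measured by AlphaLISA after 16 hr, decreased signal indicating inhibition.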
# Hits are given with their value; . = inactive; ? = inconclusive; / = no result given; ! = not confirmed by another sample; [ ] = remark or other dose. Unless noted, calls follow the shape of the dose curve; as a rule, active = well fitted curve in the direction sought with a large enough effect; inconclusive = small, poorly fitted or top-dose-only effect, or another doubt; inactive = no such curve, though single readings can be large; an effect the other way counts as inactive or inconclusive.
SMILES,ELG1 repair inh,HT1080NT lethal,HT1080 IDH1KD tx,DT40 TDP1 no CPT,TDP1 cell CPT,IL-1B inflam inh
C/C(=N\Nc1cccc(C(F)(F)F)c1)c1ccc(O)cc1,.,.,.,.,.,.
Cc1ccc(NC(=O)COC(=O)/C(=C/c2cccs2)c2cccs2)cc1S(=O)(=O)N(C)C,?,.,.,15µM,16µM,.
S=C(Nc1ccc2nsnc2c1)N1CCCCC1,.,?,?,.,.,-64
COC(=O)c1cc(NS(=O)(=O)c2ccc(NC(C)=O)cc2)ccc1Cl,.,.,.,?,?,-74
C=CCn1c(SCC(=O)c2c(C)[nH]c3ccccc23)nnc1-c1ccncc1,.,.,?,.,.,.
Cc1ccc(N/C(N)=N/c2nc(CSc3nnc(N)s3)cc(=O)[nH]2)cc1,.,.,.,.,.,.
Clc1cccc(CNCCNCc2cccc(Cl)c2)c1,.,.,.,?,.,-53
O=C(Nc1cccc2ccccc12)N(c1ccccc1)c1ccccc1,/,.,.,20.6µM,20.6µM,.
COc1ccc(CNc2ncncc2-c2ccc3c(c2)OCO3)c(OC)c1,/,/,/,?,.,/
Cc1ccc(-c2nc3c4ccccc4ccn3c2CN2CCCCC2)cc1,.,.,.,23µM,23µM,.
COc1cc2oc(=O)cc(-c3ccc(-c4ccc(C#N)cc4)cc3)c2c(OC)c1OC,?,.,.,8.2µM,7.3µM,.
CNc1cnc(-c2cccc(C(=O)N3CCOCC3)c2)cn1,/,.,.,.,.,.
Cc1cc(C)cc(NC(=O)Nc2ccc3c(c2)N(C)C(=O)CS3)c1,?,.,.,?,?,-50
CCC(C)NC(=O)c1ccc(CSCc2ccc(Cl)cc2)o1 (stereo not drawn),.,.,.,25.9µM,.,.
CC(O)CNc1nc2c(c(=O)n(C)c(=O)n2C)n1C/C=C/c1ccccc1 (stereo not drawn),23µM,.,.,9.2µM,8.2µM,.
CCOc1ccc2nc(NC(=O)C3CCCO3)sc2c1 (stereo not drawn),.,.,.,.,.,?
CCN(C#N)c1nc(NC(C)C)nc(NC(C)C)n1,.,.[9.24 µM],.,.,.,.
Cc1nc2nc(NC(=O)c3ccc(C(C)(C)C)cc3)[nH]n2c(=O)c1Cc1ccccc1,/,/,/,.,.,/
COc1cccc(NC(=O)COc2ccccc2C(=O)Nc2ccccc2)c1,/,.,.,?,?,/
Cc1ccc(S(=O)(=O)N2CCN(Cc3ccccc3)CC2)c(C)c1NS(C)(=O)=O,/,/,/,.,.,/
O=C(C[n+]1cccc(CNC(=O)c2ccc(OC(F)F)cc2)c1)c1ccccc1,.,.,.,.,.,-90.9
CC(=O)Nc1ccc(N2C(=O)CSC2c2cccc(Br)c2)cc1 (stereo not drawn),.,.,.,.,.,.
CCn1c(SCC(=O)c2cc(C)ccc2C)nc2cc(S(=O)(=O)N3CCOCC3)ccc21,?,.,.,18µM,?,.
Cc1nc2nc(C)c(NS(=O)(=O)c3ccc4c(c3)CCCC4)c(=O)n2[nH]1,?,.,.,.,.,.
COc1ccc(Cl)cc1NC(=O)CN(C)CC(=O)Nc1cccc(S(=O)(=O)N2CCCC2)c1,?,.,.,?,23µM,?
SMILES,ELG1 repair inh,HT1080NT lethal,HT1080 IDH1KD tx,DT40 TDP1 no CPT,TDP1 cell CPT,IL-1B inflam inh
COc1cc(C(=O)N=c2sc3ccccc3n2C)cc(OC)c1OC,?,.,.,8.2µM,7.3µM,.
Cc1ccc2c(c1)N(C(=O)c1ccc(F)cc1)C(C)(C)CC2(C)c1ccccc1 (stereo not drawn),/,/,/,21µM,?,/
Nc1c(C(=O)Nc2ccc3c(c2)OCCO3)nnn1Cc1cccc(Cl)c1,?,?,?,16µM,?,.
O=C(Cn1nc(CNc2ccc(Cl)cc2)[n+]2c1CCCCC2)c1ccc(Br)cc1,.,.,.,?,23.1µM,-52.3
Cc1ccc2c(c1)N(CC(=O)NC(C)CCc1ccccc1)C(=O)c1cccnc1O2 (stereo not drawn),.,.,.,?,.,.
O=C(c1ccc(Cl)c(Cl)c1)N1CCC(=O)N(C(COCc2cccc(C(F)(F)F)c2)Cc2ccccc2)CC1 (stereo not drawn),?,?,?,?,?,-86
CS(=O)(=O)N1CCC(C(=O)Nc2ccc(Cl)c(Cl)c2)CC1,.,.,.,?,?,?
CCOc1ccc(CCNC(=O)c2c(C)oc3ncnc(N4CCOCC4)c23)cc1,/,/,/,.,?,/
CCOC(=O)C1(C)CCN1C(=O)c1ccc(SC(F)(F)F)cc1 (stereo not drawn),/,.,.,?,18.4µM,.
CCOCCOC(=O)c1[nH]c2c(c1C)C(=O)CC(c1ccc(OC)c(OC)c1)C2 (stereo not drawn),?,?,?,13µM,?,.
CC1(C(=O)Nc2cccnc2)Cc2c(-c3cccc(C(F)(F)F)c3)ccnc2O1 (stereo not drawn),/,.,.,23µM,16µM,.
O=C(NCCc1ccccn1)c1cc(-c2ccccc2Cl)nc2ccccc12,?,.,.,18µM,.,.
CN(C)C(=O)CNC(=O)CN1C(=O)NC2(CCCc3sccc32)C1=O (stereo not drawn),.,.,.,.,.,-65
CCOC(=O)c1ccc(N2C(=O)c3n[nH]c(-c4cccs4)c3C2c2ccc(CC)cc2)cc1 (stereo not drawn),/,/,/,12µM,15µM,/
O=[N+]([O-])c1ccc(S(=O)(=O)Nc2ccc(-c3ccccc3)cc2)cc1,/,.,.,13µM,?,.
CCOc1ccc2[nH]c(=O)c(CN(CCO)C(=O)c3ccc(Br)cc3)cc2c1,.,.,.,.,?,.
CC1(C)Cc2c(C#N)c(NC3CCCCC3)nc(-c3ccco3)c2CO1,.,/,/,/,/,/
O=C(NC1CCN(Cc2ccccc2)CC1)c1ccccc1NS(=O)(=O)c1ccc(F)c(F)c1,/,.,.,?,.,.

# Screening results: PubChem BioAssay, National Center for Advancing Translational Sciences (NCATS)
